Assay results reported in PubChem BioAssay (NCATS).
Results filed as inconclusive are left out. Active and inactive are the calls of the source. The call rests on the fitted dose curve; in most records, active means well fitted curve in the direction sought with a large enough effect; inconclusive means small, poorly fitted or top-dose-only effect, or another doubt; inactive means no such curve, though single readings can be large; an effect the other way counts as inactive or inconclusive.

Experiments:
[1] = Quantitative High-Throughput drug screen in 47 multiple myeloma cell lines against the NCATS MIPE library collection: JIM3_ECACC cell viability assay (AID 1918963; further: nearly all actives have a fitted effect of over 35% in size)
In short: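 Steps: seed 500 cells per well; pin-transfer MIPE 4.0 library; incubate 48 h at 37C, 5% CO2, humidified; add CellTiter-Glo, 5 min room temperature; read luminescence.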

[2] = Quantitative High-Throughput drug screen in 47 multiple myeloma cell lines against the NCATS MIPE library collection: INA6_PLB cell viability assay (AID 1918965; further: nearly all actives have a fitted effect of over 55% in size)
In short: (§1)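 CellTiter-Glo luminescence (ATP) after 48 h compound exposure, 37C/5% CO2; 500 cells/well; MIPE 4.0 approved/investigational drugs pinned in; DMSO = 100%, media only = 0% viability.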

[3] = Quantitative High-Throughput drug screen in 47 multiple myeloma cell lines against the NCATS MIPE library collection: H1112_PLB cell viability assay (AID 1918967; further: nearly all actives have a fitted effect of over 30% in size)
In short: (§2)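 Approved and investigational drugs from MIPE 4.0 were added by pin tool to 500 cells per well. After 48 hours at 37C, ATP-based CellTiter-Glo luminescence indicated remaining viability.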

[4] = Quantitative High-Throughput drug screen in 47 multiple myeloma cell lines against the NCATS MIPE library collection: Karpas25_ECACC cell viability assay (AID 1918968; further: nearly all actives have a fitted effect of over 35% in size)
In short: as §2

[5] = Quantitative High-Throughput drug screen in 47 multiple myeloma cell lines against the NCATS MIPE library collection: KMS12BM_JCRB cell viability assay (AID 1918971); further: nearly all actives have a fitted effect of over 35% in size
In short: (§3)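 qHTS of the MIPE 4.0 collection: 500 myeloma cells/well, 48 h drug exposure at 37C in 5% CO2, then CellTiter-Glo for 5 min at room temperature before luminescence reading.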

[6] = Quantitative High-Throughput drug screen in 47 multiple myeloma cell lines against the NCATS MIPE library collection: KMS12PE_JCRB cell viability assay (AID 1918972); further: nearly all actives have a fitted effect of over 30% in size
In short: as §1

[7] = Quantitative High-Throughput drug screen in 47 multiple myeloma cell lines against the NCATS MIPE library collection: KMS20_JCRB cell viability assay (AID 1918973); further: nearly all actives have a fitted effect of over 45% in size
In short: as §2

[8] = Quantitative High-Throughput drug screen in 47 multiple myeloma cell lines against the NCATS MIPE library collection: MMM1_PLB cell viability assay (AID 1918976); further: nearly all actives have a fitted effect of over 35% in size
In short: (§4)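 500 cells/well; MIPE 4.0 drugs pin-transferred; 48 h, 37C, 5% CO2. CellTiter-Glo, 5 min RT, luminescence. Controls: DMSO 100%, media 0%.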

[9] = Quantitative High-Throughput drug screen in 47 multiple myeloma cell lines against the NCATS MIPE library collection: MOLP8_DSMZ cell viability assay (AID 1918977); further: nearly all actives have a fitted effect of over 45% in size
In short: as §4

[10] = Quantitative High-Throughput drug screen in 47 multiple myeloma cell lines against the NCATS MIPE library collection: NCIH929_DSMZ cell viability assay (AID 1918978); further: nearly all actives have a fitted effect of over 35% in size
In short: as §4

[11] = Quantitative High-Throughput drug screen in 47 multiple myeloma cell lines against the NCATS MIPE library collection: OCIMY1_PLB cell viability assay (AID 1918979); further: nearly all actives have a fitted effect of over 35% in size
In short: as §4

[12] = Quantitative High-Throughput drug screen in 47 multiple myeloma cell lines against the NCATS MIPE library collection: MM1S_ATCC cell viability assay (AID 1918980); further: nearly all actives have a fitted effect of over 45% in size
In short: as §4

[13] = Quantitative High-Throughput drug screen in 47 multiple myeloma cell lines against the NCATS MIPE library collection: MM1R_ATCC cell viability assay (AID 1918981); further: nearly all actives have a fitted effect of over 35% in size
In short: as §4

[14] = Quantitative High-Throughput drug screen in 47 multiple myeloma cell lines against the NCATS MIPE library collection: KMS26_JCRB cell viability assay (AID 1918975); further: nearly all actives have a fitted effect of over 45% in size
In short: as §3

[15] = Quantitative High-Throughput drug screen in 47 multiple myeloma cell lines against the NCATS MIPE library collection: LP1_DSMZ cell viability assay (AID 1918982); further: nearly all actives have a fitted effect of over 35% in size
In short: as §4

[16] = Quantitative High-Throughput drug screen in 47 multiple myeloma cell lines against the NCATS MIPE library collection: KMS27_JCRB cell viability assay (AID 1918970); conditions: KMS27 myeloma cells, CellTiter-Glo ATP viability, 48 h; viability (% of DMSO): at 45.8 µM (top of the series); further: nearly all actives have a fitted effect of over 30% in size
In short: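 ATP-based viability (CellTiter-Glo luminescence) is measured in cells treated 48 h with approved and investigational drugs at 37 °C. Controls are DMSO-only wells for full viability and media-only wells for none.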

[17] = Quantitative High-Throughput drug screen in 47 multiple myeloma cell lines against the NCATS MIPE library collection: JJN3_DSMZ cell viability assay (AID 1918966; further: nearly all actives have a fitted effect of over 50% in size)
In short: as §2

[18] = Quantitative High-Throughput drug screen in 47 multiple myeloma cell lines against the NCATS MIPE library collection: JIM1_ECACC cell viability assay (AID 1918964)
In short: as §2
Potency means the concentration at half of the fitted maximal effect.

NC(=O)c1ncn([C@@H]2O[C@H](CO)[C@@H](O)[C@@H]2O)c1O
active: Potency [8] 2.64 µM
inactive: Potency [1] | Potency [2] | Potency [3] | Potency [4] | Potency [5] | Potency [6] | Potency [7] | Potency [9] | Potency [10] | Potency [11] | Potency [12] | Potency [13]

C[C@H]1COc2c(N3CCN(C)CC3)c(F)cc3c(=O)c(C(=O)O)cn1c23
inactive: Potency [1] | Potency [2] | Potency [3] | Potency [4] | Potency [5] | Potency [7] | Potency [14] | Potency [10] | Potency [11] | Potency [12] | Potency [13] | Potency [15]

CC(C)[C@H](CO)Nc1nc(Nc2cccc(Cl)c2)c2ncn(C(C)C)c2n1
active: Potency [1] 18.7 µM | Potency [2] 18.7 µM | Potency [3] 26.4 µM | Potency [4] 26.4 µM | Potency [5] 20.9 µM | Potency [7] 20.9 µM | Potency [14] 23.5 µM | Potency [8] 26.4 µM | Potency [10] 18.7 µM | Potency [11] 23.5 µM | Potency [12] 5.9 µM | Potency [15] 23.5 µM

Oc1ccc([C@@H]2Oc3ccc(O)cc3[C@@H]3CCC[C@@H]32)cc1
active: Potency [3] 11.8 µM | Potency [4] 14.8 µM | Potency [5] 14.8 µM | Potency [10] 18.7 µM
inactive: Potency [16] | Potency [6]

c1ccc2c(Oc3nc(Nc4ccc(N5CCOCC5)cc4)c4ncn(C5CCCCC5)c4n3)cccc2c1
inactive: Potency [3] | Potency [12]
active: Potency [1] 18.7 µM | Potency [5] 16.6 µM | Potency [8] 13.2 µM

CON=C(C(=O)N[C@@H]1C(=O)N2C(C(=O)O)=C(CSC(=O)c3ccco3)CS[C@H]12)c1csc(N)n1
active: Potency [4] 16.6 µM
inactive: Potency [2] | Potency [17] | Potency [5] | Potency [14] | Potency [11] | Potency [15]

COC(=O)C1C2CC3c4[nH]c5cc(OC)ccc5c4CCN3CC2CC(OC(=O)c2cc(OC)c(OC)c(OC)c2)C1OC (stereo not drawn)
inactive: Potency [14]
active: Potency [1] 26.4 µM | Potency [3] 16.6 µM | Potency [4] 23.5 µM | Potency [6] 18.7 µM | Potency [8] 20.9 µM | Potency [12] 14.8 µM | Potency [13] 13.2 µM

COc1ccc(C=Cc2cc(OC)c(OC)c(OC)c2)cc1NC(=O)[C@H](N)CO
active: Potency [2] 0.001 µM | Potency [17] 0.0235 µM | Potency [4] 0.001 µM | Potency [5] 0.0166 µM | Potency [6] 0.0118 µM | Potency [14] 0.0332 µM | Potency [8] 0.0187 µM | Potency [9] 0.0662 µM | Potency [10] 0.0059 µM | Potency [12] 0.0209 µM | Potency [13] 0.0148 µM | Potency [15] 0.0017 µM

COC(=O)C=CC(=O)OC
inactive: Potency [5] | Potency [6] | Potency [15]
active: Potency [2] 18.7 µM | Potency [4] 1.48 µM | Potency [7] 2.64 µM | Potency [10] 0.264 µM | Potency [12] 1.66 µM | Potency [13] 23.5 µM

COc1cc(OC)c(NC(=O)Nc2cc(C)on2)cc1Cl
inactive: Potency [2] | Potency [3] | Potency [6] | Potency [14] | Potency [10] | Potency [11] | Potency [15]
active: Potency [4] 14.8 µM

O=C(c1ccc(F)cc1)N1CCC[C@H](c2nc(-c3ccc(F)cc3)no2)C1
inactive: Potency [2] | Potency [17] | Potency [3] | Potency [4] | Potency [16] | Potency [6] | Potency [14] | Potency [9] | Potency [10] | Potency [11] | Potency [13] | Potency [15]

CC(C)(C)[C@H](NC(=O)c1ccc(N)c(Cl)c1)C(=O)N1CCC[C@@H]1C(=O)N[C@H](C#N)CC(=O)O
inactive: viability, percent of control [1] 130% [at 3.51 µM] | viability [3] 116% [at 3.51 µM] | viability (% of DMSO) [14] 125% [at 3.51 µM] | viability, % of control [10] 122% [at 3.51 µM] | viability [11] 103% [at 3.51 µM] | viability (% of control) [12] 120% [at 3.51 µM] | viability (% of control) [13] 128% [at 3.51 µM]
active: Potency [16] 1.05 µM

C=CC(=O)Nc1cc(NC(=O)c2ccc(C)c(NC(=O)c3ccno3)c2)cc(C(F)(F)F)c1
active: Potency [2] 16.6 µM | Potency [17] 18.7 µM | Potency [3] 18.7 µM | Potency [4] 14.8 µM | Potency [5] 23.5 µM | Potency [6] 8.33 µM | Potency [14] 18.7 µM | Potency [8] 20.9 µM | Potency [10] 16.6 µM | Potency [12] 16.6 µM

CC(C)c1cc(C(C)C)c(CC(=O)NS(=O)(=O)Oc2c(C(C)C)cccc2C(C)C)c(C(C)C)c1
inactive: Potency [3] | Potency [10] | Potency [12]
active: Potency [1] 7.43 µM | Potency [5] 16.6 µM | Potency [6] 6.62 µM | Potency [14] 26.4 µM | Potency [8] 33.2 µM | Potency [9] 20.9 µM | Potency [11] 20.9 µM | Potency [15] 20.9 µM

CCN(CC)CCCCNc1ncc2c(n1)N(C)C(=O)N(c1c(Cl)c(OC)cc(OC)c1Cl)C2
active: Potency [2] 11.8 µM | Potency [3] 16.6 µM | Potency [4] 16.6 µM | Potency [8] 9.35 µM | Potency [12] 4.69 µM
inactive: Potency [6] | Potency [10]

N#CNC(=NCCCCCCOc1ccc(Cl)cc1)Nc1ccncc1
inactive: Potency [4]
active: Potency [18] 0.0296 µM | Potency [17] 0.0105 µM | Potency [16] 0.001 µM | Potency [5] 0.0118 µM | Potency [6] 0.0042 µM | Potency [14] 0.0074 µM | Potency [8] 18.7 µM | Potency [9] 0.0235 µM | Potency [11] 0.0105 µM | Potency [12] 0.0059 µM | Potency [13] 0.0093 µM | Potency [15] 0.0187 µM
